KB-3-1 cytotox = kills parental KB-3-1 adenocarcinoma cells; Potency, µM (highest dose often 46.1 µM), most hits filed as cytotoxic; KB-3-1 viability, CellTiter-Glo ATP luminescence, 72 h; 400,000 compounds, 1.4% hits; AID 1347075; note: nearly all actives have a fitted effect of over 60% in size
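Here the drug-naive KB-3-1 line serves as comparator for MDR sub-line selectivity; cells received compound titrations, 72 h at 37 °C, then CellTiter-Glo readout.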
TDP1 cell CPT = DT40-hTDP1 cell growth loss with CPT; chicken DT40 Tdp1-/-;hTDP1 cells + 20 nM CPT, ATP luminescence, 48 h; Potency, µM (doses to about 46.2 µM), for the others: at the highest dose activity change, negative = growth inhibition, usual class: inhibitors; 420,000 compounds, 12% hits; AID 686979; note: nearly all actives have a fitted effect of over 55% in size
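Chicken DT40 Tdp1-/- cells complemented with human TDP1, 400 cells/well, exposed to compounds plus 20 nM camptothecin for at least 48 h at 37 C; viability read as ATP content by CellTiter-Glo luminescence.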
KB-V1 cytotox = KB-V1 MDR subline cytotoxicity. KB-V1 MDR cells viability, CellTiter-Glo, 72 h. Potency, µM (series often up to 46.1 µM), actives largely listed as cytotoxic. 400,000 compounds, 3.4% hits; note: nearly all actives have a fitted effect of over 60% in size
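Following 72 h at 37 degrees C with compound, KB-V1 cell viability was read by CellTiter-Glo luminescence, medium being phenol-red-free DMEM plus 10% FBS; concentration-response parameters came from normalized, curve-fitted qHTS data.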
HT1080NT lethal = kills 2HG-producing HT-1080-NT fibrosarcoma cells. HT-1080-NT fibrosarcoma viability, CellTiter-Glo ATP luminescence, 48 h. 360,000 compounds, 1.6% hits. Potency, µM (series often up to 46.1 µM), without a hit: at the top dose activity, negative = less viability, hits mostly cytotoxic. AID 686970;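 note: NT is the 2HG producing partner of a matched IDH1 knockdown line; 0% = DMSO-treated cells and -100% = media-only wells without cells; nearly all actives have a fitted effect of over 55% in size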
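HT-1080-NT fibrosarcoma cells (2HG-overproducing), 750 cells/well in RPMI with 5% FBS, dosed after 2 h and incubated 48 h at 37C. CellTiter-Glo luminescence normalized to DMSO and no-cell wells; concentration-response curves fitted and classed.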
TDP1 cell noCPT = qHTS for Inhibitors of human tyrosyl-DNA phosphodiesterase 1 (TDP1): qHTS in cells in absence of CPT; DT40 Tdp1-/- hTDP1 cells, no CPT, ATP luminescence, 48 h; Potency, µM (top dose mostly 46.2 µM), for the others: at the top dose activity change, negative = growth inhibition, most hits filed as inhibitors; 420,000 compounds, 15% hits; note: nearly all actives have a fitted effect of over 55% in size
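Chicken DT40 Tdp1-/- cells stably complemented with human TDP1 were seeded at 400 cells/well with DMSO in place of 20 nM camptothecin. After compound pinning, cells grew at least 48 hr at 37 °C; viability read by CellTiter-Glo luminescence.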
HT1080 IDH1KD tx = kills HT-1080 cells with IDH1 knockdown | HT-1080 IDH1 knockdown viability, ATP luminescence, 48 h | Potency, µM (doses to about 46.1 µM), for the others: top-dose activity, negative = toxicity, actives largely listed as cytotoxic | 360,000 compounds, 2% hits;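 note: 0% = DMSO wells and -100% = cell-free medium wells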
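Assay cells: HT-1080 with IDH1 knockdown, 750 per well, RPMI/5% FBS. Exposure: 48 h at 37 °C following 2 h pre-incubation. Read: CellTiter-Glo luminescence; fitted concentration-response, curve class assigned.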
* hit, by the source's call; i = inactive; u = inconclusive; x = no result shown; [ ] = another dose, or the depositor's remark. A selection: hits, their analogues and other compounds. The true share with any hit is near 19%. Calls come from the whole dose curve; as a rule, active = well fitted curve in the direction sought with a large enough effect; inconclusive = small, poorly fitted or top-dose-only effect, or another doubt; inactive = no such curve, though single readings can be large; an effect the other way counts as inactive or inconclusive. Unless noted, % is set by controls: 0 for no effect and ±100 for the full control effect; potency is the fitted concentration of half-maximal effect.

SMILES	KB-3-1 cytotox	TDP1 cell CPT	KB-V1 cytotox	HT1080NT lethal	TDP1 cell noCPT	HT1080 IDH1KD tx
CC(C)S(=O)(=O)N1CCCC(c2cc(C(=O)NCc3cccnc3)no2)C1 (configuration not stated)	i	-23.4%	i	22.4%	-8.5%	7.2%
O=C1NC[C@@H](CCCCN2CCN(CCc3ccccc3)C(=O)C2=O)N(CC2CCCCC2)C1=O	u	-3.0%	i	12.0%	-2.7%	10.0%
COc1ccccc1CNS(=O)(=O)c1ccc(Br)s1	i	4.5%	i	-3.7%	0.1%	-1.2%
Cc1cc(OC(C)C)nc(NCc2ccccc2)n1	11.6µM*	u	i	u	13µM*	u
C=CCN(c1ccccc1Cl)S(=O)(=O)c1cccc(C(=O)OCC(=O)N(C)C2CCS(=O)(=O)C2)c1 (configuration not stated)	i	0.8%	i	3.0%	-12.9%	-3.2%
O=C1CC(C(=O)N2CCCC(c3nc(-c4ccncc4)ncc3-c3ccccc3)C2)C2(CCCCC2)O1 (configuration not stated)	x	15.2%[9.04 µM]	x	x	-5.0%	x
COc1cccc(NC(=O)CSc2nc3ccccc3c3nc4ccccc4n23)c1	i	11.6µM*	i	u	16.4µM*	u
COc1cc(/C=C/c2cncc(/C=C/c3cc(OC)c(OC)c(OC)c3)c2)cc(OC)c1OC	i	-7.5%	i	x	-12.1%	x
C=CCNCc1ccc(C(=O)NCCCCCCC)cc1[N+](=O)[O-]	i	u	i	-3.3%	18.4µM*	13.6%
O=C1CC[C@H](O)CCN1[C@H](CSc1ccccc1)Cc1ccccc1	i	u	i	11.2%	u	-0.1%
Cc1cccc(NC(=O)COc2ccc3oc4c(c3c2)CCCC4)c1	i	16.4µM*	u	x	18.4µM*	x
CCOC(=O)C1=C[C@@H](CC)N(S(=O)(=O)c2ccc(C)cc2)[C@H]1c1ccccc1	u	23.1µM*	i	-7.9%	14.6µM*	-27.2%
O=C(N/N=C/C=C\c1ccccc1[N+](=O)[O-])c1cc(-c2ccc3ccccc3c2)n[nH]1	i	u	i	13µM*	18.4µM*	14.6µM*
CCOc1ccc2c(c1)c(=O)c(S(=O)(=O)c1ccc(Cl)cc1)cn2Cc1ccccc1C	i	u	i	x	u	x
CC(C)(C)CN1CCNC[C@H]1Cc1cccc2ccccc12	i	u	i	1.2%	u	1.9%
Cc1ccc(NC(=O)NCC2CCN(Cc3cccc(Cl)c3)CC2)c(Cl)c1	i	u	i	-3.5%	-29.7%	-7.1%
COc1ccc(NC(=S)NC(NC(=O)c2cccc(C)c2)C(Cl)(Cl)Cl)c([N+](=O)[O-])c1 (configuration not stated)	u	u	i	u	u	u
CCN1CCN(c2nc(Nc3ccc(C)c(C)c3)nc(N)c2[N+](=O)[O-])CC1	u	-22.5%	u	u	23.1µM*	u
C/C=C1/C(=O)C[C@@H]2[C@H]3CCC4=CC(=O)CC[C@]4(C)[C@@H]3CC[C@]12C	x	u	x	x	14.6µM*	x
c1ccc(COc2ccc(CNCc3cccs3)cc2)cc1	i	u	u	u	13µM*	u
CC(C)(C)NC(=O)NC(=O)CN1CCN(c2ccc(O)cc2)CC1	20.6µM*	-21.2%	u	-4.6%	u	-3.2%
C[C@@H]1CCCCO[C@H](CN(C)Cc2ccc(Cl)c(Cl)c2)[C@@H](C)CN([C@H](C)CO)C(=O)c2cc(N(C)C)ccc2O1	u	18.4µM*	i	15.5%	23.1µM*	-10.5%
COc1ccc(N2CCN(C(=O)CSc3nc4c(c(=O)n(C)c(=O)n4C)n3C(C)C)CC2)cc1	i	18.4µM*	u	-4.0%	u	6.6%
CCOC(=O)c1ccc(NC(=O)c2cccc(S(=O)(=O)N3CCN(C(C)=O)CC3)c2)cc1	i	u	i	-5.6%	13µM*	-1.3%
CC(=O)O/N=C1\C(=O)N(Cc2ccc(C)cc2)c2ccccc21	i	-10.7%	i	u	u	u
SMILES	KB-3-1 cytotox	TDP1 cell CPT	KB-V1 cytotox	HT1080NT lethal	TDP1 cell noCPT	HT1080 IDH1KD tx
COc1cc2c(cc1OC)CN(S(=O)(=O)/C=C/c1ccccc1)CC2	i	11.0%	i	-5.3%	-23.1%	7.8%
CN(C)c1cc2c3ccccc3ccc2c2ccccc12	i	u	i	x	15.8µM*	x
CCCNC(=O)c1cc(C2CCCN(C(=O)c3ccc(OC)cc3)C2)on1 (configuration not stated)	i	-8.4%	i	15.3%	-27.1%	4.8%
O=C(Nc1ccccc1)Nc1n[nH]c2nnc(-c3ccccc3)c(-c3ccccc3)c12	i	u	u	u	16.4µM*	u
COc1ccc(NC(=O)CCc2c(C)nc3c(-c4ccc(F)cc4)c(C)nn3c2C)c(OC)c1	i	23.1µM*	i	x	20.6µM*	x
O=C(NCCC(=O)N1CCN(c2cccc(Cl)c2)CC1)c1ccc(Br)cc1	i	u	23.1µM*	-2.9%	u	u
COc1cc(/C=C/[N+](=O)[O-])ccc1OCc1cccc(C(=O)O)c1	i	16.4µM*	i	u	16.4µM*	u
O=C(NCCN1C(=O)S/C(=C\c2ccc(Cl)cc2)C1=O)C1=COCCO1	x	-24.0%	x	-11.8%	-20.1%	0.4%
CCOC(=O)c1scc(-c2ccc(C)cc2)c1S(=O)(=O)Nc1ccc(F)c(F)c1	i	-13.4%	i	x	u	x
Cc1cnc(C(=O)OCC(=O)NCc2ccc3c(c2)OCO3)cn1	i	-7.8%	i	22.5%	-14.8%	2.6%
COc1ccc(CC(=O)N(Cc2ccccc2)c2cccc(C)c2)cc1OC	i	u	u	2.8%	14.6µM*	-7.8%
CC1CC(C)CN(C(=O)CCn2c(=O)oc3ccccc32)C1 (configuration not stated)	i	3.9%	i	15.5%	12.4%	11.9%
COc1ccc(C(=O)NNC(=S)NC(=O)c2ccc(Cl)cc2)cc1	u	u	i	u	23.1µM*	u
